# Whole data set: some 33,000 sequences, median “E-score (-0.5 to 0.5)” near -0.012, cut for the highest 2% near 0.29. Many of the other results were omitted from the sample, so the highest values are more common in it than they were.
# Molecular target: T1, Ybr033w (UniProt P38073)
# T1 sequence: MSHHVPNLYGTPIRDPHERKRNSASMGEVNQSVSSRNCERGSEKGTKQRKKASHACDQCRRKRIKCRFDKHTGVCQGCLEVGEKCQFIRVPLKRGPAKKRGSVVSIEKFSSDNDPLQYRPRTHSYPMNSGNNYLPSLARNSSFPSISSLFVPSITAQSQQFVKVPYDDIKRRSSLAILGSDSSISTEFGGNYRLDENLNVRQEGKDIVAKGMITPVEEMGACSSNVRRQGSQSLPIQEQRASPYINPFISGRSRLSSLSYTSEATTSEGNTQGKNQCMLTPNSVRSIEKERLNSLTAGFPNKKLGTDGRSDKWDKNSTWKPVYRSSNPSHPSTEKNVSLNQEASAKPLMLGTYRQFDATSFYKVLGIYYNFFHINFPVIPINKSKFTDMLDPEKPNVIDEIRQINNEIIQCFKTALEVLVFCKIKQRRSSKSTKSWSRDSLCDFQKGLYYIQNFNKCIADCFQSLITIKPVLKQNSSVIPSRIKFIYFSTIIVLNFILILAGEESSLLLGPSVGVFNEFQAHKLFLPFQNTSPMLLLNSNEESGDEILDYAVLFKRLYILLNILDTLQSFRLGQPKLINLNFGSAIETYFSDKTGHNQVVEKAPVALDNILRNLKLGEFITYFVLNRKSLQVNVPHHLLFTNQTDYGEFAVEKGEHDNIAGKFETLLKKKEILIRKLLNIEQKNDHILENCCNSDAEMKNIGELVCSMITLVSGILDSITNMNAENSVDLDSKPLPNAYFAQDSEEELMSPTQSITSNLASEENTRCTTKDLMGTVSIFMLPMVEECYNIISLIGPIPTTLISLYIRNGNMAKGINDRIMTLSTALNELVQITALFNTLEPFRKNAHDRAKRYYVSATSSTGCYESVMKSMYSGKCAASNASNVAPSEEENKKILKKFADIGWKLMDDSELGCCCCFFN
# Assay: PBM E-score (8-mer binding enrichment) (E-score (-0.5 to 0.5)); higher = stronger / more preferred TF binding
# Settings: protein concentration: 200 nM; construct: GST-full length
# Description: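 Universal 'all 10-mer' protein binding microarrays (Agilent AMADID 015681) probed with GST-tagged S. cerevisiae TFs (full-length or DBD) made by in vitro transcription/translation (PURExpress), about 100-200 nM. Bound TF was detected with fluorescent anti-GST. Each ungapped 8-mer (which stands for itself and its reverse complement) is scored by the PBM enrichment score (E-score), a modified Wilcoxon-Mann-Whitney statistic from -0.5 to +0.5, computed with the Universal PBM Analysis Suite. Scale: above 0.35 generally sequence-specific binding.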
row,Sequence,PBM E-score
1,ATGAAGAA,0.126
2,GCCAGTAC,-0.0841
3,ACCCCCTG,-0.454
4,AATACTTC,0.21
5,GTGCCCGA,-0.142
6,AAATATTA,0.211
7,CGCCCCCC,-0.434
8,AATATTTG,0.232
9,AATAATAA,0.399
10,CATATCAG,0.0658
11,AATCCACT,0.193
12,TTTTAAAA,0.073
13,ATAATAAT,0.305
14,AGCGCATC,0.0587
15,TGTTATAA,0.19
16,AAAATTTG,0.263
17,ATGTGGCG,-0.018
18,ATTAAACG,0.27
19,AACCTGGT,0.0823
20,GACATTTA,-0.045
21,GTGTTTGA,0.191
22,CCACCTCA,-0.134
23,GGGTCCTA,-0.279
24,GTTGTCCA,0.00858
25,ATTACAAG,0.18

row,Sequence,PBM E-score
1,AGGATGCA,-0.0489
2,AACAAACA,0.193
3,AAATAGTC,0.0679
4,GGCTGAGA,-0.171
5,CTTCCATC,-0.00237
6,AATAATCA,0.234
7,ATAATTCA,0.241
8,CGTCCCTC,-0.217
9,ACAAAGTA,0.3
10,AGTTATTC,0.345
11,CAGATATG,-0.0501
12,AGTAATAC,0.222
13,ATATATAT,0.141
14,ACACCAGA,0.059
15,ATTATCGC,0.319
16,GCTTAACA,0.0687
17,CTCGTGGC,-0.173
18,ACACTGGG,-0.161
19,GCTTGAAA,0.0485
20,CCTCCTAC,-0.107
21,TGGATCAA,0.377
22,CTTAACAC,0.112
23,CAGGTCGA,0.141
24,GTACCCAC,-0.116
25,AGTGGTCA,-0.103

row,Sequence,PBM E-score
1,ATACTTTA,0.23
2,CCCCTTTC,-0.262
3,CGATATTC,0.123
4,GATTAATC,0.435
5,CTGTTGTC,-0.0159
6,AATCAATC,0.0849
7,CGACGGTA,-0.0307
8,AATCCTAA,0.0561
9,ATGTTCCA,0.332
10,GAATACTA,0.204
11,GATCAATC,0.184
12,CTCTAGGC,-0.153
13,TGGCCTAA,-0.088
14,AGGGAAAA,0.296
15,CGAAGCGA,-0.0591
16,ATTAAGTA,0.365
17,AAAAGTAA,0.314
18,CAGGCGGA,0.122
19,AGGAAATC,-0.0432
20,CGTCAAAA,0.108
21,GACAGATA,0.0702
22,GGAAATCC,-0.00538
23,AAAAAGTT,0.314
24,TCTAATAA,0.291
25,ATAAACAA,0.326

row,Sequence,PBM E-score
1,TGAACAAA,0.284
2,CAGTCACG,-0.248
3,AGCACTAT,0.0398
4,CAAATCCG,0.0419
5,AAGGCCTC,-0.21
6,CATCGTAC,0.0156
7,AGCTTACT,0.0872
8,GTCGGCCA,-0.277
9,GCATAGCA,0.0192
10,ACCTTTTA,-0.0294
11,AGGATTCA,0.114
12,CATAGTTC,-0.0864
13,GGAAGAAA,0.34
14,TCACGCCA,-0.081
15,AAAAGCCC,-0.113
16,AGCACTCC,-0.0492
17,AAAGGAAC,0.163
18,TATGGCAA,-0.151
19,TAGGTGCA,-0.0741
20,CATTTTAG,0.234
21,GGGATAAC,0.00039
22,ATCACAAG,0.107
23,ATTATTTC,0.332
24,ATGGCCTG,-0.16
25,AATACAAG,0.252

row,Sequence,PBM E-score
1,ACATAAAT,0.149
2,ACTAATTA,0.281
3,ATCTACTC,0.127
4,GTTAAGTA,0.113
5,TACTGCCA,0.038
6,TAGATCTA,0.19
7,GGAATTCA,0.288
8,AAATTTTA,0.171
9,AGAAATAA,0.36
10,ACACCTGA,-0.0619
11,AGTATTTC,0.34
12,ATACTTTG,0.297
13,CCCGGGAG,-0.0399
14,AAGTTAGA,0.235
15,TACCTTGA,0.0473
16,TGATATAA,0.179
17,CATAGGAA,0.0524
18,AACCCTAG,-0.0236
19,CAGCATAG,-0.0334
20,CCCGGTTC,-0.0468
21,ACAATGCC,-0.0228
22,CTCATTTA,0.0742
23,CTTTGGTC,0.0811
24,AAGTCTAT,-0.00931
25,TTCCACAA,0.314

row,Sequence,PBM E-score
1,AATTAAAG,0.217
2,GCAAGCGC,-0.00847
3,AATATATG,0.204
4,GATTAAAC,0.17
5,ATTTACAG,0.149
6,AAAGTTAG,0.297
7,TTCAAAAA,0.239
8,CGGAATAA,0.468
9,TCGGAACA,0.387
10,GTAAATTA,0.193
11,AGCCCAAT,-0.125
12,AATATCGT,0.33
13,CTATATTA,0.284
14,AACAATAC,0.157
15,ATATCTTC,0.218
16,CCAGGGCA,-0.266
17,AATATGAT,0.317
18,GTACCATA,0.00958
19,CATTATCG,0.0618
20,ATAATCCG,0.383
21,GTGGAATA,0.262
22,CTAATCTC,-0.0112
23,CTTACTTA,0.0259
24,GACCATTA,0.2
25,CTTCCGGA,0.274

row,Sequence,PBM E-score
1,GTATTTTA,0.23
2,CGGAACCA,0.141
3,ATCATTTA,0.336
4,ACATGTTA,0.289
5,AACAAAAA,0.212
6,GGATTATA,0.244
7,ACGGAACC,-0.0347
8,CAAAGACA,0.0541
9,GGGAAAAA,0.453
10,ACGGAAAA,0.422
11,CATGTAAG,-0.0133
12,AGAACAAT,0.209
13,CTAATAGA,0.06
14,GAAGATTA,0.366
15,CACCCCAG,0.0316
16,GGCAGCCA,-0.0547
17,CATATTAC,0.17
18,CTAAGGGA,0.0981
19,CGGGTGCC,-0.151
20,ATTCTGGC,-0.217
21,ACTACTAA,0.173
22,AAAACTAA,0.328
